Screening data: PubChem, National Center for Advancing Translational Sciences (NCATS)
An excerpt weighted towards active compounds, which were near 6.2% of everything screened.
ATXN2 expr inh: Primary qHTS for Inhibitors of ATXN expression. HEK-293 ATXN2-luciferase reporter, luminescence, 24 h. Potency, µM (series often up to 57 µM), hits mostly inhibitors. hit rate 0.72% among 360,000. AID 1745845, 2022; further: nearly all actives have a fitted effect of over 55% in size
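qHTS (up to 57 uM final) was run with 24 h compound exposure of reporter cells at 37 °C. Each well was multiplexed: SteadyGlo luminescence measured ATXN2-luciferase expression after a fluorogenic Gly-Phe-AFC viability readout (25 uM final).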
KB-3-1 tox: qHTS assay for MDR1-selective chemotherapeutics: Primary screen using the parental adenocarcinoma cell KB-3-1; KB-3-1 viability, CellTiter-Glo ATP luminescence, 72 h; Potency, µM (top dose mostly 46.1 µM), actives largely listed as cytotoxic; hit rate 1.4% among 400,000; AID 1347075, 2019; further: nearly all actives have a fitted effect of over 60% in size
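Cells are dispensed, compounds pinned in, plates held at 37 °C for 72 h, then CellTiter-Glo is added and luminescence read after 10 minutes. Cell line: parental KB-3-1 in phenol-red-free DMEM, 10% FBS.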
KB-V1 cytotox: qHTS assay for MDR1-selective chemotherapeutics: Primary screen using the drug-selected MDR subline cells KB-V1 | KB-V1 MDR cells viability, CellTiter-Glo, 72 h | Potency, µM (doses to about 46.1 µM), hits mostly cytotoxic | hit rate 3.4% among 400,000 | AID 1347076, 2019; further: nearly all actives have a fitted effect of over 60% in size
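Compound-treated KB-V1 multidrug-resistant cells, 72 h, 37 degrees C; viability by CellTiter-Glo. Fitted qHTS curves give the values.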
S2 tox: Viability Counterscreen for Primary qHTS for Inhibitors of ATXN expression. S2 cells (HEK-293 line with an ATXN2-luciferase reporter) viability, CellTiter-Fluor protease fluorescence, 24 h. hit rate 0.49% among 400,000. AID 651635, 2014. Potency, µM (series often up to 56.7 µM), usual class: cytotoxic; further: nearly all actives have a fitted effect of over 40% in size
HT1080NT lethal: qHTS for induction of synthetic lethality in tumor cells producing 2HG: qHTS for the HT-1080-NT fibrosarcoma cell line. HT-1080-NT fibrosarcoma viability, CellTiter-Glo ATP luminescence, 48 h. Potency, µM (highest dose often 46.1 µM), hits mostly cytotoxic. hit rate 1.6% among 360,000. AID 686970, 2013;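 further: NT is the 2HG producing partner of a matched IDH1 knockdown line; nearly all actives have a fitted effect of over 55% in size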
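Viability of the 2HG-overproducing fibrosarcoma line after 48 hours of compound exposure at 37 degrees C was determined by luminescence with CellTiter-Glo, and concentration-effect curves were then fitted and categorized.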
HT1080 IDH1KD tx: qHTS for induction of synthetic lethality in tumor cells producing 2HG: qHTS for the HT-1080-IDH1KD cell line. HT-1080 IDH1 knockdown viability, ATP luminescence, 48 h. Potency, µM (top dose mostly 46.1 µM), hits mostly cytotoxic. hit rate 2% among 360,000. AID 686971, 2013
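Assay cells: HT-1080 with IDH1 knockdown, 750 per well, RPMI/5% FBS. Exposure: 48 h at 37 °C following 2 h pre-incubation. Read: CellTiter-Glo luminescence; fitted concentration-response, curve class assigned.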
Numbers stand for hits; – = inactive; ? = inconclusive; · = no result shown; + = active, no number; [ ] = another dose, or the depositor's remark. The call rests on the fitted dose curve; in most records, active means well fitted curve in the direction sought with a large enough effect; inconclusive means small, poorly fitted or top-dose-only effect, or another doubt; inactive means no such curve, though single readings can be large; an effect the other way counts as inactive or inconclusive.

SMILES | ATXN2 expr inh | KB-3-1 tox | KB-V1 cytotox | S2 tox | HT1080NT lethal | HT1080 IDH1KD tx
Cc1cc(NC(=O)c2ccc([N+](=O)[O-])o2)ccc1NC(=O)c1ccco1 | – | 5.2µM | ? | ? | 5.2µM | 5.8µM
COc1ccc2cc3cc(C(=O)Nc4ccccc4N4CCN(C)CC4)oc3nc2c1 | ? | ? | 12µM | · | – | –
CCOC(=O)Cn1c(=O)oc2cc(S(=O)(=O)N3CCN(c4cc(C)ccc4C)CC3)ccc21 | · | – | ? | · | · | ·
Cc1ccc(Cl)cc1N1CCN(C(=O)c2ccc3c(c2)CCN3S(=O)(=O)c2ccccc2)CC1 | – | – | – | – | · | ·
O=C(Oc1ccc(/C=N/Nc2ccccc2)cc1)c1ccccc1 | – | – | – | – | – | –
Cc1ccc(S(=O)(=O)N(Cc2ccc(Cl)cc2)c2ccccc2C(=O)NCc2ccco2)cc1 | – | – | 18µM | ? | – | –
CN1CCN(Cc2cc(COCc3ccccc3)c3cccnc3c2O)CC1 | 4µM | ? | ? | ? | ? | ?
O=C(NC(c1ccc(F)cc1)c1ccc2ccccc2n1)C1CCN(CCOc2ccc(F)cc2)CC1 (centres undefined) | 28µM | ? | 18µM | 16µM | ? | 9.2µM
Cc1ccc2nc(-c3ccccc3)cn2c1 | 5µM | 12µM | 10µM | – | 12µM | 12µM
Cc1ccc(-n2nc3c(N4CCC(C(=O)NCCc5cccs5)CC4)nnc(C)c3c2C)cc1 | ? | – | – | ? | ? | 16µM
CN(C)CCCOc1ccc2c(c1)Sc1ccccc1CC2=O | – | – | 10µM | – | – | –
Cc1cc(F)ccc1S(=O)(=O)Nc1ccc2oc3c(c2c1)CC(C)CC3 (centres undefined) | ? | – | ? | 32µM | · | ·
COc1ccc(/C=N/NS(=O)(=O)c2ccccc2)cc1OS(=O)(=O)c1ccc(C)cc1 | – | – | 18µM | – | – | –
Cn1c(=O)c(C(=O)Nc2ccccn2)c(O)c2ccccc21 | – | 18µM | 2.3µM | ? | – | –
O=C1c2ccccc2NC(c2ccc(OCc3ccccc3)c(OCc3ccccc3)c2)N1Cc1ccco1 (centres undefined) | · | – | – | · | · | ·
O=C1c2cccnc2C(=O)N1CO | – | – | – | – | – | –[9.24 µM]
O=C(Nc1nc(-c2ccccn2)cs1)Nc1ccc(F)cc1F | 14µM | – | – | ? | ? | ?
CC(N)c1csc(NC(=O)Nc2cccc(C(F)(F)F)c2)n1 (centres undefined) | ? | – | – | ? | 18µM | 23µM
Cc1ccc(Cl)cc1-n1ncc2c(NCCC3=CCCCC3)ncnc21 | ? | – | ? | ? | · | ·
CCCn1nc([N+](=O)[O-])c(C(C#N)c2nc3ccccc3o2)c(Cl)c1=O (centres undefined) | – | – | – | – | ? | ?
O=C(NCc1ccco1)c1cccc(NC(=O)c2ccco2)c1 | – | 7.3µM | – | – | ? | –
CC(=O)c1c(C)[nH]c(C(=O)OCC(=O)Nc2ccc3c(c2)OCCO3)c1C | – | ? | 21µM | – | – | –
Brc1cc2c(cc1Br)OCCOCCOCCOCCO2 | – | – | – | – | – | –
O=C(N/N=C/c1cc(Br)ccc1O)c1ccncc1 | 2.82µM | ? | – | – | ? | ?
Brc1cc2c(cc1CN1CCc3ccccc3C1)OCO2 | · | – | – | – | – | –
SMILES | ATXN2 expr inh | KB-3-1 tox | KB-V1 cytotox | S2 tox | HT1080NT lethal | HT1080 IDH1KD tx
Cc1nn2cnc3sc4c(c3c2nc1=O)CCCC4 | – | – | – | – | – | –
CCOC(=O)C1CCC(CN(Cc2cccc(Br)c2)S(=O)(=O)c2ccc(Cl)cc2)CC1 (centres undefined) | – | – | – | – | · | ·
COc1ccc2c(c1)sc1nc(-c3ccccc3)cn12 | ? | 2.3µM | ? | – | 2.6µM | 4.6µM
CN(CC(=O)N1CCOCC1)Cc1c(Cl)cccc1NC(=O)c1ccccc1 | · | · | · | – | · | ·
Cc1ccc(NS(=O)(=O)c2cc3c(cc2N(C)C)CCC(=O)N3)cc1C | · | – | – | · | · | ·
O=C(COc1ccccc1)Nc1nc(-c2ccc(S(=O)(=O)N3CCOCC3)cc2)cs1 | – | – | – | ? | – | –
CC(C)c1ccc2[nH]c3c(c2c1)CCCC3=O | – | – | 13µM | – | 20.6µM | ?
COc1ccc(CC(=O)Nc2ccc(OC)c(NC(=O)c3ccco3)c2)cc1 | – | – | – | – | – | –
CCOC(=O)/C(=C\c1cccc(O)c1)c1nc2sc(C)c(C)c2c(=O)[nH]1 | 16µM | ? | ? | ? | ? | ?
Cc1ccc(NC(=O)C2(C)CCN2C(=O)Cc2ccccc2)cc1C (centres undefined) | – | – | – | – | – | –
CCCCCCCCn1c2c(c(=N)c3ccccc31)CCC2 | 7.5µM | 3.3µM | – | ? | 23µM | 9.2µM
O=C1C(=O)C(c2cc(O)c(O)c(O)c2)Oc2cc(O)cc(O)c21 (centres undefined) | · | ? | – | · | · | ·
CCCCC(=O)O[C@H]1CC[C@H]2[C@@H]3CCc4cc(O)ccc4[C@H]3CC[C@]12C | ? | ? | ? | ? | 20.6µM | ?
COc1ccc(Cl)cc1-n1cc(-c2ccccc2)nc1SCC(=O)Nc1ccc(C)cc1 | – | – | – | – | · | ·
CNC(=O)CSc1nc2cc(S(=O)(=O)Nc3ccccc3OC)ccc2o1 | – | – | – | – | – | –
COc1cccc(/C=N/NC(=O)c2ccc([N+](=O)[O-])cc2Cl)c1O | ? | – | 9.2µM | – | ? | ?
COc1ccc(C)cc1NC(=O)C(=O)NCCc1sc(-c2ccc(Cl)cc2)nc1C | – | – | – | – | · | ·
O=C1CN(C(=O)CSc2nnnn2-c2ccc(Cl)cc2)c2ccccc2N1 | – | – | 16.4µM | – | – | –
COCCN(C(=O)CCC(=O)Nc1cc(C)on1)C(C(=O)NC1CCCC1)c1ccccc1C (centres undefined) | –[11.3 µM] | – | – | – | – | –
COc1ccc2c(c1)CCC1(C)CC(=O)C(Br)=C21 (centres undefined) | · | ? | 6.5µM | ? | – | –
